From PubChem BioAssay (EPA / NIEHS)
Activity calls are given as the source filed them. How the source made its calls: active means hit-call score of the fitted dose curve at least 0.9, where 1 is the maximum; inactive means score below 0.9.

How the values were obtained:
Settings in all cases: mRNA level, 48 h; actives raise or lower the signal
[1] = read-out: Tumor necrosis factor receptor superfamily member 6 (Homo sapiens) (UniProt P25445); experiment: LTEA_HepaRG_FAS: Life Technologies and Expression Analysis (LTEA) Assay for Fas cell surface death receptor (FAS) using HepaRG (AID 2283447)
Summary of the method: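 Differentiated HepaRG cells in serum-free induction medium were exposed 48 h to 8 half-log concentrations up to 100 uM in 0.5% DMSO, in duplicate. FAS mRNA was measured by qRT-PCR normalised to ACTB, GAPDH and POLR2A; bidirectional fit versus DMSO.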

[2] = read-out: Fatty acid synthase (Homo sapiens) (UniProt P49327); experiment: LTEA_HepaRG_FASN: Life Technologies and Expression Analysis (LTEA) Assay for Fatty Acid Synthase (FASN) using HepaRG (AID 2283448);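 on AC50: differentiated human HepaRG liver cells in serum-free induction medium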
Summary of the method: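 Cells were plated, cultured 48 h, switched to serum-free induction medium, then dosed in duplicate (max 100 uM, half-log dilutions, 0.5% DMSO) for 48 h. RNA was then isolated and FASN quantified by qRT-PCR.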

[3] = read-out: Cyclin D2 (CCND2), CCND2 (gene 894); experiment: LTEA_HepaRG_CCND2: Life Technologies and Expression Analysis (LTEA) Assay for Cyclin D2 (CCND2) using HepaRG (AID 2283449);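 further: CCND2 transcript measured by TaqMan qRT-PCR and normalised to three housekeeping genes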
Summary of the method: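 HepaRG, 48 h dosing, 8-pt half-log curve from 100 uM, 0.5% DMSO; duplicate wells. Readout: CCND2 transcript by microfluidic qRT-PCR, housekeeping-normalised; bidirectional fit vs DMSO baseline.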

[4] = read-out: Cyclin Dependent Kinase Inhibitor 1A (CDKN1A), CDKN1A (gene 1026); experiment: LTEA_HepaRG_CDKN1A: Life Technologies and Expression Analysis (LTEA) Assay for Cyclin Dependent Kinase Inhibitor 1A (CDKN1A) using HepaRG (AID 2283450)
Summary of the method: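 Read-out is CDKN1A mRNA by TaqMan qRT-PCR, normalized to three housekeeping genes and fitted in both directions against the DMSO baseline. Human HepaRG cells were treated 48 h with test chemicals up to 100 uM in half-log steps, 0.5% DMSO.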

[5] = read-out: Cyclin D1 (CCND1), CCND1 (gene 595); experiment: LTEA_HepaRG_CCND1: Life Technologies and Expression Analysis (LTEA) Assay for Cyclin D1 (CCND1) using HepaRG (AID 2283451);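 on AC50: differentiated human HepaRG liver cells in serum-free induction medium; TaqMan qRT-PCR transcript level normalised to ACTB GAPDH and POLR2A housekeeping genes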
Summary of the method: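 HepaRG plated 48 h, medium switched to serum-free induction medium, chemicals added in duplicate (top 100 uM, half-log steps, 0.5% DMSO) for 48 h, cells lysed, RNA measured by TaqMan qRT-PCR.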

[6] = read-out: flavin-containing dimethylaniline monooxygenases 3 (FMO3), FMO3 (gene 2328); experiment: LTEA_HepaRG_FMO3: Life Technologies and Expression Analysis (LTEA) Assay for flavin-containing dimethylaniline monooxygenases 3 (FMO3) using HepaRG (AID 2283453);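 on AC50: differentiated human HepaRG liver cells in serum-free induction medium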
Summary of the method: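 FMO3 transcript quantified by TaqMan qRT-PCR against three housekeeping genes after 48 h chemical exposure of HepaRG cells. Eight-point half-log series, top 100 uM, 0.5% DMSO vehicle; phenobarbital 1mM induction control; up- or down-regulation fitted.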

[7] = read-out: CFLAR gene, CFLAR (gene 8837); experiment: LTEA_HepaRG_CFLAR: Life Technologies and Expression Analysis (LTEA) Assay for CFLAR gene using HepaRG (AID 2283455)
Summary of the method: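 qRT-PCR read-out (Fluidigm/TaqMan) of CFLAR mRNA, normalized to three housekeeping genes, in differentiated human HepaRG cells after 48 h chemical exposure; 8-point half-log series from 100 uM in 0.5% DMSO; bidirectional curve fitting versus DMSO.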

[8] = read-out: Forkhead box O1 (FOXO1), FOXO1 (gene 2308); experiment: LTEA_HepaRG_FOXO1: Life Technologies and Expression Analysis (LTEA) Assay for Forkhead box O1 (FOXO1) using HepaRG (AID 2283456)
Summary of the method: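 HepaRG, 48 h exposure, 8-pt half-log series from 100 uM in 0.5% DMSO, duplicates; Fluidigm qRT-PCR mRNA, housekeeping-normalised; bidirectional fit vs DMSO baseline.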

[9] = read-out: growth arrest and DNA damage 45 (GADD45A), GADD45A (gene 1647); experiment: LTEA_HepaRG_GADD45A: Life Technologies and Expression Analysis (LTEA) Assay for growth arrest and DNA damage 45 (GADD45A) using HepaRG (AID 2283458)
Summary of the method: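 Transcript induction or loss, quantified by TaqMan qRT-PCR against three housekeeping genes, is the read-out. HepaRG cells received chemicals for 48 h across eight half-log concentrations from 100 uM in 0.5% DMSO; gain and loss fitted relative to DMSO.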

[10] = read-out: Forkhead box O3 (FOXO3), FOXO3 (gene 2309); experiment: LTEA_HepaRG_FOXO3: Life Technologies and Expression Analysis (LTEA) Assay for Forkhead box O3 (FOXO3) using HepaRG (AID 2283459)
Summary of the method: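 qRT-PCR readout of FOXO3 transcript, normalized to three housekeeping genes (ACTB, GAPDH, POLR2A); gain or loss fitted against 0.5% DMSO vehicle. HepaRG cells, 48 h chemical exposure, 8-point half-log series, top 100 uM.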

[11] = read-out: ABC Transporter (ABCB1), ABCB1 (gene 5243); experiment: LTEA_HepaRG_ABCB1: Life Technologies and Expression Analysis (LTEA) Assay for ABC Transporter (ABCB1) using HepaRG (AID 2283460)
Summary of the method: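 HepaRG, 48 h exposure, 8-pt half-log series from 100 uM, 0.5% DMSO vehicle, duplicates. Readout: ABCB1 transcript by Fluidigm TaqMan qRT-PCR, housekeeping-normalized; bidirectional curve fit vs DMSO baseline.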

[12] = read-out: growth arrest and DNA damage 45 (GADD45B), GADD45B (gene 4616); experiment: LTEA_HepaRG_GADD45B: Life Technologies and Expression Analysis (LTEA) Assay for growth arrest and DNA damage 45 (GADD45B) using HepaRG (AID 2283461)
Summary of the method: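 HepaRG, ~100,000 cells/well, 48 h plating; serum-free induction medium; cpd 100 uM top, half-log x8, 0.5% DMSO, duplicate, 48 h; lysis in RLT, RNA isolation, qRT-PCR; norm ACTB/GAPDH/POLR2A; bidirectional fit vs DMSO.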

[13] = read-out: ABC Transporter (ABCC3), ABCC3 (gene 8714); experiment: LTEA_HepaRG_ABCC3: Life Technologies and Expression Analysis (LTEA) Assay for ABC Transporter (ABCC3) using HepaRG (AID 2283462)
Summary of the method: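 Human HepaRG, 48 h dosing, 8-pt half-log series from 100 uM, 0.5% DMSO vehicle, duplicates. ABCC3 mRNA by TaqMan qRT-PCR, housekeeping-normalized; bidirectional curve fit vs DMSO.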

[14] = read-out: ABC Transporter (ABCB11), ABCB11 (gene 8647); experiment: LTEA_HepaRG_ABCB11: Life Technologies and Expression Analysis (LTEA) Assay for ABC Transporter (ABCB11) using HepaRG (AID 2283463)
Summary of the method: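 HepaRG, 48 h exposure, 8-pt half-log CRC top 100 uM, 0.5% DMSO vehicle, duplicates. Readout: TaqMan qRT-PCR of ABCB11 mRNA, housekeeping-normalized (ACTB/GAPDH/POLR2A). Bidirectional fit vs DMSO baseline.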

[15] = read-out: ABC Transporter (ABCC2), ABCC2 (gene 1244); experiment: LTEA_HepaRG_ABCC2: Life Technologies and Expression Analysis (LTEA) Assay for ABC Transporter (ABCC2) using HepaRG (AID 2283464)
Summary of the method: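 HepaRG, 48 h post-plating; serum-free induction medium; cpd 8-pt, 100 uM top, half-log, 0.5% DMSO, duplicate, 48 h. Readout: ABCC2 mRNA by qRT-PCR, norm. ACTB/GAPDH/POLR2A. Bidirectional fit vs DMSO baseline.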

[16] = read-out: Broad substrate specificity ATP-binding cassette transporter ABCG2 (Homo sapiens) (UniProt Q9UNQ0); experiment: LTEA_HepaRG_ABCG2: Life Technologies and Expression Analysis (LTEA) Assay for ABC Transporter (ABCG2) using HepaRG (AID 2283465)
Summary of the method: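 HepaRG, 48 h exposure, 8-pt half-log series from 100 uM, 0.5% DMSO vehicle, duplicates. Readout: ABCG2 transcript by qRT-PCR (Fluidigm array), housekeeping-normalized; bidirectional curve fit relative to DMSO baseline.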

[17] = read-out: ATP-citrate lyase (ACLY), ACLY (gene 47); experiment: LTEA_HepaRG_ACLY: Life Technologies and Expression Analysis (LTEA) Assay for ATP-citrate lyase (ACLY) using HepaRG (AID 2283466)
Summary of the method: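 qRT-PCR readout of ACLY transcript after 48 h chemical treatment of HepaRG cells; expression normalized to three housekeeping genes. Eight-point half-log series, highest 100 uM, 0.5% DMSO vehicle. Gain or loss fitted against DMSO baseline.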

[18] = read-out: Peroxisomal acyl-coenzyme A oxidase 1 (ACOX1) gene, ACOX1 (gene 51); experiment: LTEA_HepaRG_ACOX1: Life Technologies and Expression Analysis (LTEA) Assay for Peroxisomal acyl-coenzyme A oxidase 1 (ACOX1) gene using HepaRG (AID 2283467)
Summary of the method: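 HepaRG, 48 h chemical exposure, 8-pt half-log series from 100 uM top, 0.5% DMSO vehicle, duplicates. Readout: ACOX1 mRNA by Fluidigm qRT-PCR, housekeeping-normalized; bidirectional fit vs DMSO baseline.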

Measured: AC50

Fatty acid synthase (Homo sapiens), sequence (P49327 whole entry, looked up): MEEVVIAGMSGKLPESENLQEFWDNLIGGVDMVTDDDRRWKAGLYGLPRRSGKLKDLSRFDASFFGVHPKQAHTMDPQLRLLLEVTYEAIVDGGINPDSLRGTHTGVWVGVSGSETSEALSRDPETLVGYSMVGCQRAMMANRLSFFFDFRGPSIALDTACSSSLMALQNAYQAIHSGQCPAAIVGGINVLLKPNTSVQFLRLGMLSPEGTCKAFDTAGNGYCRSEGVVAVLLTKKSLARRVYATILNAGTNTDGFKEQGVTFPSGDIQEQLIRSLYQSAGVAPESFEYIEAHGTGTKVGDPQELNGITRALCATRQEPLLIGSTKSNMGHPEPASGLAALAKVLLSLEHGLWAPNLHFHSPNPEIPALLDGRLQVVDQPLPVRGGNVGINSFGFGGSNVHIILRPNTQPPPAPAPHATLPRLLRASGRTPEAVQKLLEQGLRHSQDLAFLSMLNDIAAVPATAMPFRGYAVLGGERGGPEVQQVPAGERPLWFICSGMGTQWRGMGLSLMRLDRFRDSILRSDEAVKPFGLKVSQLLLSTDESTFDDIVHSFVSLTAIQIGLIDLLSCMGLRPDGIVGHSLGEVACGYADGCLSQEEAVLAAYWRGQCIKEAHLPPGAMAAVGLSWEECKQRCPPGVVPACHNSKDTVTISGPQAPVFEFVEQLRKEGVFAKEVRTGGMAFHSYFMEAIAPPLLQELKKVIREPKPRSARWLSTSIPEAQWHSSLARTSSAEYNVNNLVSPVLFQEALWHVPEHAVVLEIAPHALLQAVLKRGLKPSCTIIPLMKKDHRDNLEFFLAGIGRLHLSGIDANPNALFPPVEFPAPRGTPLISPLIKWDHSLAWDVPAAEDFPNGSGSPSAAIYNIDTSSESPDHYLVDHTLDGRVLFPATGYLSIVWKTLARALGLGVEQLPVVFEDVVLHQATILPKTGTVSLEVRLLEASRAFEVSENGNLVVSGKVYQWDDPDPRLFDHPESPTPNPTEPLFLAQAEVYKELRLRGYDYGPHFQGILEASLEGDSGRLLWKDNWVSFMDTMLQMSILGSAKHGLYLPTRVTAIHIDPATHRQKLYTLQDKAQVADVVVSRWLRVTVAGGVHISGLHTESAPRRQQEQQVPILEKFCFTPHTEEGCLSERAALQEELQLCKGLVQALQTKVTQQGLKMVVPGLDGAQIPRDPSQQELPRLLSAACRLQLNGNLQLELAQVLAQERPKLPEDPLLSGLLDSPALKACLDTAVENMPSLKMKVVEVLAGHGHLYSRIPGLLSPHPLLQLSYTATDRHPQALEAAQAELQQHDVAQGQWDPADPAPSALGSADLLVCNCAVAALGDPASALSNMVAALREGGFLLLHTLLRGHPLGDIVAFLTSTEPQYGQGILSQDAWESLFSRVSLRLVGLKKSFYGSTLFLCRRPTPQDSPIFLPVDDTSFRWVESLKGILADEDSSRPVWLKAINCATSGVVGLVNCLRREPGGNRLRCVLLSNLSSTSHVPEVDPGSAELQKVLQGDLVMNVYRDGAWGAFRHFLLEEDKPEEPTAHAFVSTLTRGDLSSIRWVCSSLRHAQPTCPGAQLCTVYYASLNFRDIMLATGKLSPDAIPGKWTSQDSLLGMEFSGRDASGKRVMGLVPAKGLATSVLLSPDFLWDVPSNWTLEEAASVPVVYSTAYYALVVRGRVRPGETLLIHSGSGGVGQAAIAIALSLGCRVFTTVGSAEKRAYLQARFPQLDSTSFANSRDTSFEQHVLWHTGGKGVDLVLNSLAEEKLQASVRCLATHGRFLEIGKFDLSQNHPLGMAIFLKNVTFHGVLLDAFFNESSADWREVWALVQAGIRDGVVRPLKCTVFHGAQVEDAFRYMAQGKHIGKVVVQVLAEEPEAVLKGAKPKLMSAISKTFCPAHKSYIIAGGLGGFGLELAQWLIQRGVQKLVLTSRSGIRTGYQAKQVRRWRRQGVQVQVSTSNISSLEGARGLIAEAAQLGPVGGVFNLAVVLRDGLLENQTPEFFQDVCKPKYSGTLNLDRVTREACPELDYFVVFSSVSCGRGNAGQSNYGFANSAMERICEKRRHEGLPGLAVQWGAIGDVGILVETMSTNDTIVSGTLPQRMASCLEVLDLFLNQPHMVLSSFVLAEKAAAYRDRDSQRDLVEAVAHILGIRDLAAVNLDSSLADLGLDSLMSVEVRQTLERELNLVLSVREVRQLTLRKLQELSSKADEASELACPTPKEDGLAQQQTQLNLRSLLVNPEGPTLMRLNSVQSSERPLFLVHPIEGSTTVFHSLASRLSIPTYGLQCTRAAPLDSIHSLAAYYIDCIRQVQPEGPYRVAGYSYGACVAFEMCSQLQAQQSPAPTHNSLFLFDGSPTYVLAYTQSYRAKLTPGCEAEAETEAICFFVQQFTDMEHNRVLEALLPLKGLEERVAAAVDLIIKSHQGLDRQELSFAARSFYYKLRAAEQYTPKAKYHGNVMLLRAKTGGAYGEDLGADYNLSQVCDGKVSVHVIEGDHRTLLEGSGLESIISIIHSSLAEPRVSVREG
Broad substrate specificity ATP-binding cassette transporter ABCG2 (Homo sapiens), sequence (Q9UNQ0 whole entry, looked up): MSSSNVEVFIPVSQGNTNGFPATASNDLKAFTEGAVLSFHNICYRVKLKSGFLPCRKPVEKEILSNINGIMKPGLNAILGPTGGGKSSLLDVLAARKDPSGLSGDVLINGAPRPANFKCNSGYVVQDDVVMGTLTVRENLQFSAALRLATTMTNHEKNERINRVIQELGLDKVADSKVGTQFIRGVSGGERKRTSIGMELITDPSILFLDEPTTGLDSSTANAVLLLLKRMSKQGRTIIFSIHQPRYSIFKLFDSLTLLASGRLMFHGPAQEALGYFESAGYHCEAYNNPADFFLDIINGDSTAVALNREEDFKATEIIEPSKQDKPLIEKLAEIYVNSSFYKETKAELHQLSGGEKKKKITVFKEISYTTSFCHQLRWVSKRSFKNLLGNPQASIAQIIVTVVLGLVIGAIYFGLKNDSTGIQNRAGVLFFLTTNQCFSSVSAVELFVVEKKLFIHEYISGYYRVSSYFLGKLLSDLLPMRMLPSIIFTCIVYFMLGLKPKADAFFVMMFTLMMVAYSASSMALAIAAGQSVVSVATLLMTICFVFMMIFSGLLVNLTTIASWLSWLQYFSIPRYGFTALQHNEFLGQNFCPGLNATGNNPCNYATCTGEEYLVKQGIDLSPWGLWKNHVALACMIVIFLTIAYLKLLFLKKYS

O=C(O)C(F)(F)C(F)(F)C(F)(F)C(F)(F)C(F)(F)C(F)(F)F
active: [11] 0.101 µM
inactive: all other assays above

C=CC(=O)OCCCCCC(C)C
inactive: all assays above

O=C1C2(Cl)C3(Cl)C4(Cl)C(Cl)(Cl)C5(Cl)C3(Cl)C1(Cl)C5(Cl)C24Cl (stereo not drawn)
inactive: [1] | [7] | [9] | [14]
active: [2] 93.5 µM | [3] 91.9 µM | [4] 93 µM | [5] 92.9 µM | [6] 22.6 µM | [8] 93.5 µM | [10] 93.2 µM | [11] 91.8 µM | [12] 93 µM | [13] 92.7 µM | [15] 93.6 µM | [16] 15.8 µM | [17] 93.1 µM | [18] 0.0893 µM

CC(C)(c1ccccc1)c1ccc(O)c(C(C)(C)c2ccccc2)c1
active: [6] 78.2 µM | [11] 22.1 µM | [14] 43.1 µM | [15] 12.7 µM | [16] 36.2 µM | [18] 50 µM
not listed: [2]
inactive: all other assays above

ClCC(Cl)CCl
inactive: all assays above

CC(C)(C)c1cc(O)ccc1O
not listed: [13]
inactive: all other assays above

Cc1ccccc1N
inactive: all assays above

O=C(O)C(F)(F)C(F)(F)C(F)(F)C(F)(F)C(F)(F)C(F)(F)C(F)(F)C(F)(F)C(F)(F)C(F)(F)F
active: [6] 69.1 µM | [10] 47.8 µM | [14] 13.7 µM
inactive: all other assays above

CCC(=O)C(CC(C)N(C)C)(c1ccccc1)c1ccccc1 (stereo not drawn)
active: [6] 46.7 µM | [13] 36.2 µM
inactive: all other assays above

NC(=O)O
not listed: [3]
inactive: all other assays above

C=C(C)C(=O)[O][Sn]([CH2]CCC)([CH2]CCC)[CH2]CCC
inactive: [2] | [3] | [4] | [5] | [10] | [12] | [17] | [18]
active: [6] 74.9 µM | [7] 4.03 µM | [8] 1.98 µM | [9] 0.314 µM | [11] 3.08 µM | [13] 3.06 µM | [14] 2.02 µM | [15] 3.35 µM | [16] 0.917 µM

CCCCCCCCc1ccc(O)cc1
active: [5] 0.346 µM
not listed: [1] | [3]
inactive: all other assays above

CC(=O)[O][Hg][c]1ccccc1
active: [2] 2.25 µM | [4] 0.174 µM | [5] 3.75 µM | [6] 16.9 µM | [7] 16.8 µM | [8] 12.9 µM | [9] 16.3 µM | [10] 14.5 µM | [11] 24.1 µM | [13] 13 µM | [14] 1.22 µM | [15] 27.2 µM | [17] 23.3 µM | [18] 15.2 µM
inactive: [12] | [16]

CCC(C)(C)c1ccc(O)c(C(C)(C)CC)c1
inactive: all assays above

ClC1(Cl)C2(Cl)C3(Cl)C4(Cl)C(Cl)(Cl)C5(Cl)C3(Cl)C1(Cl)C5(Cl)C24Cl (stereo not drawn)
active: [2] 3.24 µM | [17] 5.15 µM
inactive: all other assays above

Oc1cccc2cccnc12
inactive: all assays above

O=C(O)C(Cl)(Cl)Cl
inactive: all assays above
